An excerpt weighted towards active compounds, which were near 11% of everything screened.
JMJD2A Tudor inh: qHTS Assay for Inhibitors of JMJD2A-Tudor Domain | Lysine-specific demethylase 4A (Homo sapiens), O75164 | AlphaScreen JMJD2A-Tudor / H3K4me3 peptide binding | Potency, µM (titrated, usually from 114 µM), for the others: at the top dose activity change, negative = inhibition, actives largely listed as inhibitors | actives 4.4% (n = 390,000) | AID 504339, 2011; note: % is set by controls: 0 for no effect and ±100 for the full control effect; nearly all actives have a fitted effect of over 50% in size
VDR inh: Inhibitors of the vitamin D receptor (VDR): qHTS; VDR-SRC2-3 peptide fluorescence polarization, 2 h; AID 504847, 2011; Potency, µM, without a hit: max response, negative = inhibition, most hits filed as inhibitors; Vitamin D3 receptor (Homo sapiens), P11473; actives 0.93% (n = 400,000); note: % is set by controls: 0 for no effect and ±100 for the full control effect
Target sequence (P11473 whole entry, looked up): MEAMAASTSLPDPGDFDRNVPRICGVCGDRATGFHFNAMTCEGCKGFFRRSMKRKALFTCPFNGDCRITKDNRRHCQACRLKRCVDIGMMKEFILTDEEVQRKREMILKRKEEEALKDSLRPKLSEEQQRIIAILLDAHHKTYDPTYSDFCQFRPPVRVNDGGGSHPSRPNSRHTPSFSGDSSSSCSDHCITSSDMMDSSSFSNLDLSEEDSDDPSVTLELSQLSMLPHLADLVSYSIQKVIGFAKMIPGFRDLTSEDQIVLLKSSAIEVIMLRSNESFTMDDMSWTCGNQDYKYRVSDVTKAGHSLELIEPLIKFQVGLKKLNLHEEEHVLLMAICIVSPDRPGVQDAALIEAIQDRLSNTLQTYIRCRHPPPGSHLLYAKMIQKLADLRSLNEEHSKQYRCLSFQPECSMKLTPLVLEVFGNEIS
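Fluorescence polarization assay measuring small-molecule disruption of VDR binding to the coregulator peptide SRC2-3. Compounds were pin-transferred (23 nl) into the reagent mix and incubated 2 h at room temperature before reading.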
HP1b chromo inh: HTS for Inhibitors of HP1-beta Chromodomain Interactions with Methylated Histone Tails; AlphaScreen HP1-beta / biotin-H3K9me3 peptide binding; Potency, µM (top dose mostly 114 µM), without a hit: at the top dose activity change, negative = inhibition, usual class: inhibitors; actives 0.56% (n = 390,000); AID 540317, 2011; note: nearly all actives have a fitted effect of over 70% in size
Target sequence (P83916 whole entry, looked up): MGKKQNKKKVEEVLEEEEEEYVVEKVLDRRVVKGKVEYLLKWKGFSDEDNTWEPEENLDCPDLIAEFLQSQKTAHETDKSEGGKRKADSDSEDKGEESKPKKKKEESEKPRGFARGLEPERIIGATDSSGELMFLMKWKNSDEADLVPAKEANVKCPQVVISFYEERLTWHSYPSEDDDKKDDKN
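HP1-beta protein (50 nM final) preincubated 30 min at room temperature with biotinylated H3(1-18)K9me3 peptide (50 nM) in PBS pH 7.4, 0.01% Tween-20, then compound added for 30 min. AlphaScreen streptavidin donor/nickel chelate acceptor beads (10 ug/mL final), 30 min dark, luminescence read.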
PLK1 PBD inh: qHTS for Inhibitors of PLK1-PDB (polo-like kinase 1 - polo-box domain): Primary Screen | Potency, µM, inactives show max response, negative = inhibition, hits mostly inhibitors | Serine/threonine-protein kinase PLK1 (Homo sapiens), P53350 | Plk1 PBD binding of FITC phosphopeptide, fluorescence polarization | actives 2.8% (n = 360,000); note: series mostly up to about 57 µM; % is set by controls: 0 for no effect and ±100 for the full control effect; nearly all actives have a fitted effect of over 65% in size
BAZ2B inh: qHTS Assay for Inhibitors of BAZ2B | Bromodomain adjacent to zinc finger domain protein 2B (Homo sapiens), Q9UIF8 | AlphaScreen BAZ2B-H3K14Ac peptide displacement | Potency, µM (top dose mostly 114 µM), for inactives: at the top dose activity change, negative = inhibition, most hits filed as inhibitors | actives 4.4% (n = 360,000); note: % is set by controls: 0 for no effect and ±100 for the full control effect; nearly all actives have a fitted effect of over 60% in size
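Multi-concentration screen (max 110 uM) measuring displacement of acetylated histone H3 peptide from BAZ2B by AlphaScreen, using 50 nM protein, 50 nM peptide and 10 ug/mL streptavidin donor plus Ni-chelate acceptor beads.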
G9a inh: qHTS Assay for Inhibitors of Histone Lysine Methyltransferase G9a | Histone-lysine N-methyltransferase EHMT2 (Homo sapiens), Q96KQ7 | G9a H3K9 monomethylation, AlphaScreen, 2 h | Potency, µM (series often up to 102 µM), for the others: top-dose activity, negative = inhibition, most hits filed as inhibitors | actives 8.8% (n = 350,000) | AID 504332, 2011; note: % is set by controls: 0 for no effect and ±100 for the full control effect; nearly all actives have a fitted effect of over 75% in size
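Quantitative HTS format: methyltransferase activity on a biotin-tagged H3K9 peptide is measured by AlphaScreen, using a rabbit anti-monomethyl-H3K9 antibody with streptavidin donor and anti-IgG acceptor beads. Final levels are 20 nM enzyme, 500 nM peptide, 20 uM SAM; 2 h RT.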
Numbers without * were called inactive; ? = inconclusive; . = no result shown; ! = not confirmed by another sample; [ ] = dose if it differs, or a comment. Calls come from the whole dose curve; as a rule, active = well fitted curve in the direction sought with a large enough effect; inconclusive = small, poorly fitted or top-dose-only effect, or another doubt; inactive = no such curve, though single readings can be large; an effect the other way counts as inactive or inconclusive. Potency is the fitted concentration of half-maximal effect.

SMILES	JMJD2A Tudor inh	VDR inh	HP1b chromo inh	PLK1 PBD inh	BAZ2B inh	G9a inh
CNc1c(NC(=O)C2CCC(C)CC2)c(=O)oc2ccccc12 (configuration not stated)	-31%	9%	46%	-5%	8%	10%
Oc1ccc(N2CCN(c3nnnn3-c3ccccc3)CC2)cc1	-21%	-17%	?	-27%	.	25µM*
O=c1c2ccccc2nnn1CSc1nnc(C2COc3ccccc3O2)n1-c1ccccc1 (configuration not stated)	-19%	-12%	29%	-4%	-33%	?
CCC(=O)N1c2ccccc2NC2=C(C(=O)CC(c3ccco3)C2)C1c1ccco1 (configuration not stated)	-8%	-4%	3%	-5%	-33%	-51%[12.7 µM]
Cc1ccc([N+](=O)[O-])cc1NC(=S)NC(=O)C(C)(C)C	-24%	-18%	-10%	-23%	?	-50%
CC(C)C[C@@H](CC(=O)N[C@@H](CCCN)CC(=O)N[C@@H]1CCCC[C@H]1C(=O)N[C@H](CC(=O)N[C@@H](CCC(=O)O)CC(=O)O)Cc1ccccc1)NC(=O)[C@@H]1CNCC[C@H]1N	.	-3%	.	.	.	.
COc1ccc(-n2nc(C(=O)N(C)c3cc(Cl)ccc3OC)c3c4ccccc4n(C)c3c2=O)cc1	-23%	-3%	-3%	.	.	-6%[59 µM]
Cc1cc(C)c(S(=O)(=O)Nc2ccc(N(C)C)cc2)c(C)c1-n1cnnn1	?	-3%	-27%	-11%	40µM*	3.5µM*
Cc1ccc2occ(/C=N/NC(=O)[C@@H](N)Cc3ccccc3)c(=O)c2c1	-26%	-14%	21%	-6%	?	2%
O=C1NCC(=O)N2C(c3ccccc3)c3[nH]c4ccccc4c3C[C@@H]12 (some centres not stated)	-9%	-23%	-24%	-1%	-9%	19%
NC(=O)C1CCN(C(=O)c2ccc(-c3ccccc3Cl)o2)CC1	-16%	-8%	22%	-2%	0%	-2%[59 µM]
COc1ccc(-n2c(Cc3cccn3C)nnc2SCC(=O)NCCc2ccccc2)cc1	-28%	12%	-15%	-8%	?	-10%[2.33 µM]
Nc1ccc(Cc2ccc(N)c(O)c2)cc1O	40µM*	3%	?	-26%	?	50µM*
CC(C)(C)C(=O)c1c(N)[nH]c(C(=O)c2ccccc2)c1-c1ccc(C(F)(F)F)cc1	.	.	.	-13%	.	.
Cc1cccc(NC(=O)c2ccc(NCCO)c([N+](=O)[O-])c2)n1	-22%	-6%	6%	-19%	89µM*	-16%
COc1ccc(-n2sc3c(c2=S)-c2cc(OC)ccc2NC3(C)C)cc1	3.2µM*	2%	10µM*	24µM*	11µM*	10µM*
CCC1=NN(C(=O)c2ccccc2O)C(O)(c2ccccc2)C1 (configuration not stated)	7.1µM*	-2%	13%	-14%	50µM*	3%
CC1(C(=O)Nc2ccc(Cl)cc2)Cc2c(-c3ccc4c(c3)OCO4)ccnc2O1 (configuration not stated)	.	.	.	5%	.	.
CCNc1cccc(S(=O)(=O)N2CCN(S(=O)(=O)c3ccc4c(c3)OCCO4)CC2)c1	-35%	.	.	.	.	.
CCOC(=O)N1CCN(CCC(=O)Nc2cc(C)ccc2C)CC1	2%	14%	?	4%	-10%	50µM*!
COC(=O)c1ccc(Cn2c(SCc3ccccc3F)nc3ccncc32)cc1	-15%	19%	38%	.	-14%	?
O=C(NC(=S)NNS(=O)(=O)c1ccc(Cl)cc1)c1cccnc1	-14%	-15%	22%	-19%	2%	50µM*
CCSc1ncc(Cl)c(C(=O)Nc2sc3c(c2C(=O)NCc2cccnc2)CCCC3)n1	100µM*	15%	10%	3%	5%	26%[59 µM]
CCOc1ccc(S(=O)(=O)c2cn(Cc3ccc(C)cc3)c3ccc(OC)cc3c2=O)cc1	-15%	-10%	30%	.	5%	1%[59 µM]
O=C(C[n+]1ccc(CCSc2ccc(F)cc2)cc1)c1ccccc1	?	?	45µM*	1.9µM*	5%	22µM*
SMILES	JMJD2A Tudor inh	VDR inh	HP1b chromo inh	PLK1 PBD inh	BAZ2B inh	G9a inh
N#C/C(=C/c1ccco1)c1nc2ccccc2s1	-22%	-18%	13%	-8%	-27%	?
Cc1cccc(C)c1NC(=S)NCCc1ccc(O)c(O)c1	-22%	-19%	-7%	4%	-25%	25µM*
COc1cccc(-c2nc(N(C)C)c3ccccc3n2)c1	.	56µM*	.	.	.	-6%[0.501 µM]
COc1ccc(CNc2nc(=S)[nH]c3cc(OC)c(OC)cc23)cc1	?	-5%	28%	-9%	?	10µM*
Cc1ccc2nc(/C(C#N)=C/c3ccc(-c4ccccc4C(=O)O)o3)[nH]c2c1	-19%	14%	24%	38%	?	?
CN1CCC(N(C)C(=O)c2cccc(S(=O)(=O)N3CCc4ccccc43)c2)CC1	-8%	-3%	23%	-2%	.	.
COc1ccccc1N1CCN(CCCCCCOc2ccc(F)cc2)CC1	-34%	5%	1%	-19%	-37%	50µM*
CC(c1ccccc1)N1C(=O)c2ccc(C(=O)Nc3ccc(Br)cc3C(=O)O)cc2C1=O (configuration not stated)	50µM*	?	-11%	24µM*	-8%	.
OCCOCCn1c(C(CO)Nc2nc(-c3cccc(Br)c3)cs2)nc2ccccc21 (configuration not stated)	?	-3%	-20%	?	.	.
COc1ccc(CN(C(=O)/C=C/c2ccco2)C2CCS(=O)(=O)C2)cc1OC (configuration not stated)	-15%	-10%	23%	-18%	?	40µM*
CCCCn1c(N)c(N(CCOC)C(=O)c2cnc(C)cn2)c(=O)[nH]c1=O	-9%	-1%	27%	-5%	12%	40µM*
Cc1ccccc1CN1CCN(Cc2ccccc2C(F)(F)F)CC1	2.8µM*	-8%	-32%	4%	28µM*	2.8µM*
O=C(NNC(=O)C1CCN(S(=O)(=O)c2ccc(Cl)cc2)CC1)c1ccccc1	-5%	5%	39%	0%	-5%	-49%
Cc1ccc(-c2c(C(=O)N/N=C/C3CCCCC3)nnn2-c2nonc2N)cc1	-3%	-1%	56%	3%	79µM*	1%
CCCCn1c(N)c(N(CC(C)C)C(=O)CSCC(=O)Nc2cccc(C)c2)c(=O)[nH]c1=O	-12%	5%	12%	-7%	-6%	-11%
Cc1ccc(CSC2=Nc3sccc3C3=NC(=O)CN23)cc1	-27%	8%	20%	-6%	4%	-10%[12.7 µM]

Bioassay records as filed in PubChem.
